From PubChem BioAssay (EPA / NIEHS) come the findings set out here.

Where “and” joins values, the source holds several entries; their conditions need not be identical. Equal values may be shown once. Inconclusive results are not listed. Some structures have more than one record in an assay (separate samples or runs), and their calls can disagree. Calls of active or inactive are those of the source. How the source made its calls: active means hit-call score of the fitted dose curve at least 0.9, where 1 is the maximum; inconclusive means response in the unintended direction; inactive means score below 0.9.

The test system of test [1] is NCBI gene 100848466. Nature of the test: NVS_NR_bPR: NovaScreen (NVS) Nuclear Receptor Binding Assay for bovine Progextron Receptor (PR) (AID 2283343). Summed up: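 Competitive radioligand binding with membranes from bovine uterus, scintillation read-out at 18 h post-dose. Compounds first tested in duplicate at 25 uM, then actives in concentration series; loss-of-signal relative to DMSO.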

Test [2] has as its target human Constitutive Androstane Receptor (CAR), NR1I3 (gene 9970) (UniProt Q14994). The test is described as follows: NVS_NR_hCAR_Antagonist: NovaScreen (NVS) Nuclear Receptor Binding Assay for human Constitutive Androstane Receptor Antagonism (CAR) (AID 2283344). A digest of the protocol: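 Single 25 uM duplicate primary screen, with concentration-series follow-up on actives. Cell-free binding format run in antagonist mode, TR-FRET signal taken 1 h post-dose; activity is signal loss relative to DMSO.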

The target in test [3] is bovine Estrogen Receptor (ER), ESR1 (gene 407238) (UniProt P49884). Nature of the test: NVS_NR_bER: NovaScreen (NVS) Nuclear Receptor Binding Assay for bovine Estrogen Receptor (ER) (AID 2283345).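 Further: actives lower the bound radioligand count which means they displace the ER ligand.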 Summed up: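 Displacement of a radioligand from estrogen receptor in bovine uterine membrane preparations; scintillation signal taken at 18 hours, DMSO as baseline. Single-concentration duplicates (25 uM) preceded concentration-response follow-up of actives.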

For test [4], the target named is chimpanzee Androgen Receptor (AR), AR (gene 747460) (UniProt O97775). The test is described as follows: NVS_NR_cAR: NovaScreen (NVS) Nuclear Receptor Binding Assay for chimpanzee Androgen Receptor (AR) (AID 2283346).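 Further: radioligand displacement from AR measured by scintillation counting in a cell-free assay; a loss of bound radioligand signal versus DMSO counts as binding.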 Summed up:
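Cell-free competition binding with insect-cell (Sf9/Sf21) extracted chimpanzee AR; scintillation signal from lysate at 72 h. Screened in duplicate at 25 uM, then concentration-response for actives; fitting relative to DMSO.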

In test [5] the target is Estrogen receptor (Homo sapiens) (UniProt P03372). The test is described as follows: NVS_NR_hER: NovaScreen (NVS) Nuclear Receptor Binding Assay for human Estrogen Receptor (ER) (AID 2283348). A digest of the protocol: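 Cell-free MCF7-derived ER preparation, specific radioligand displaced by test compound, read by scintillation counting 18 h post-dosing. Duplicate single-point 25 uM screen, then concentration-response confirmation; DMSO baseline.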

Test [6] has the same target. The test is described as follows: OT_ER_ERaERa_1440: Odyssey Thera (OT) 24-hour HEK293T Protein-Complementation Assay for Estrogen Receptor-alpha/-alpha Homodimer (AID 2283349).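 Further: hits raise fluorescence above DMSO for agonists and antagonists alike.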 Summed up: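 HEK293T, stable ERα LBD (aa 310-547) homodimer PCA; 24 h compound exposure; mean fluorescence intensity (nuclear for agonists, nuclear plus cytoplasmic for antagonists) vs vehicle; positive fitting direction, DMSO baseline.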

The target is the same in test [7]. Nature of the test: OT_ER_ERaERa_0480: Odyssey Thera (OT) 8-hour HEK293T Protein-Complementation Assay for Estrogen Receptor-alpha/-alpha Homodimer (AID 2283351).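 Further: rise in fluorescence from reassembled reporter fragments on ERα LBD homodimer in nucleus or whole cell.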 Summed up:
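HEK293T cells stably expressing a PCA pair of ER alpha LBD (residues 310-547) were dosed for 8 hours. The gain in fluorescence intensity, nuclear for agonists and whole-cell for antagonists, was measured by laser scanning cytometry against DMSO vehicle.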

The target of test [8] is T1, Estrogen receptor (Homo sapiens) + Estrogen receptor beta (Homo sapiens) (UniProt P03372+Q92731). The test is described as follows: OT_ER_ERaERb_0480: Odyssey Thera (OT) 8-hour HEK293T Protein-Complementation Assay for Estrogen Receptor-alpha/-beta Heterodimer (AID 2283352). A digest of the protocol: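 Fluorescence increase from reconstituted reporter fragments, quantified by laser scanning cytometer, reflects ER-alpha/ER-beta heterodimer formation in human HEK293T cells. Exposure 8 h; positive-direction fitting against DMSO vehicle.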

Test [9] concerns the target T1, Estrogen receptor (Homo sapiens) + Estrogen receptor beta (Homo sapiens). The test is described as follows: OT_ER_ERaERb_1440: Odyssey Thera (OT) 24-hour HEK293T Protein-Complementation Assay for Estrogen Receptor-alpha/-beta Homodimer (AID 2283356).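 Further: heteromer of ER alpha and ER beta binding domains; hits raise reporter fluorescence and both agonists and antagonists give an increase.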 A digest of the protocol:
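Fragment complementation between ER alpha (310-547) and ER beta (263-489) ligand-binding domains in HEK293T cells; signal read 24 h post-dosing by laser scanning cytometer. Gain of fluorescence relative to DMSO fitted.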

Test [10] deals with Estrogen receptor beta (Homo sapiens) (UniProt Q92731). Nature of the test: OT_ER_ERbERb_0480: Odyssey Thera (OT) 8-hour HEK293T Protein-Complementation Assay for Estrogen Receptor-beta/-beta Homodimer (AID 2283357).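 Further: active means signal gain over DMSO baseline.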 A digest of the protocol: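 ER-beta LBD homodimer PCA stably expressed in HEK293T; 8 h compound exposure, then formaldehyde fixation and Draq5 staining. Gain in nuclear/cytoplasmic fluorescence intensity versus DMSO vehicle, read on laser scanning cytometer.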

Test [11] concerns the target Retinoic acid receptor alpha (Homo sapiens) (UniProt P10276). The test is described as follows: NVS_NR_hRAR_Antagonist: NovaScreen (NVS) Nuclear Receptor Binding Assay for human Retinoic Acid Alpha Receptor Antagonism (RAR) (AID 2283358). A digest of the protocol:
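RARalpha antagonism was read by TR-FRET as loss of binding signal versus DMSO, 2 h after chemical addition, in a biochemical format. Single-concentration duplicates (25 uM) were run first, and actives were retested in concentration series.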

Test [12] has as its target rat Glycine Receptor, Strychnine-sensitive (GlyRStrySens), Glra1 (gene 25674) (UniProt P07727). The test is described as follows: NVS_LGIC_rGlyRStrySens: NovaScreen (NVS) Ligand-Gated Ion Channel Assay for rat Glycine Receptor, Strychnine-sensitive (GlyRStrySens) (AID 2283341). A digest of the protocol: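 Radioligand displacement on rat spinal cord membranes, 1 hr, filter scintillation read-out. Single-concentration duplicate screen at 25 uM; chemicals meeting threshold (e.g., 30% inhibition) rerun in concentration-response up to 50 uM. Loss of binding fitted versus DMSO.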

Test [13] has as its target Androgen Receptor/SRC-1 Co-activator, AR (gene 367) (UniProt P10275). Nature of the test: OT_AR_ARSRC1_0480: Odyssey Thera (OT) 8-hour HEK293T Protein-Complementation Assay for Androgen Receptor/SRC-1 Co-activator (AID 2283354).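 Further: hits raise the complementation signal above DMSO so AC50 marks enhancers.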 Summed up:
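Reconstituted split-Venus YFP signal from AR–SRC-1 interaction, read by imaging 8 h post-dose in stable HEK293T lines. The 488 nm nucleus-to-cytoplasm ratio (≥400 cells/image) was fitted upward against DMSO.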

For test [14], the target named is rat Mineralocorticoid Receptor (MR), Nr3c2 (gene 25672) (UniProt P22199). The test is described as follows: NVS_NR_rMR: NovaScreen (NVS) Nuclear Receptor Binding Assay for rat Mineralocorticoid Receptor (MR) (AID 2283355). Summed up:
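Primary HTS ran in duplicate at a single 25 uM concentration, with concentration-series follow-up for actives. Receptor source: adrenalectomized rat brain supernatant, cell-free. Radioligand displacement read by scintillation at 24 h, relative to DMSO baseline.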

Test [15] has as its target Bile acid receptor (Homo sapiens) (UniProt Q96RI1). Nature of the test: NVS_NR_hFXR_Antagonist: NovaScreen (NVS) Nuclear Receptor Binding Assay for human Farnesoid X Receptor Antagonism (FXR) (AID 2283350). A digest of the protocol:
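Antagonist-format time-resolved FRET binding assay with extracted human receptor protein, read 1 hour after compound addition. Compounds first screened at 25 uM in duplicate, then actives tested in concentration series, with loss of signal relative to DMSO.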

Test [16] addresses human Peroxisome Proliferator-activated Receptor alpha (PPARa), PPARA (gene 5465) (UniProt Q07869). The test is described as follows: NVS_NR_hPPARa: NovaScreen (NVS) Nuclear Receptor Binding Assay for human Peroxisome Proliferator-activated Receptor alpha (PPARa) (AID 2283359).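 Further: activity means loss of TR-FRET signal versus DMSO baseline.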 Summed up:
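Loss of TR-FRET binding signal relative to DMSO was measured 1 h after chemical addition to extracted receptor protein. Chemicals were first tested in duplicate at 25 uM, and actives were followed up in concentration series.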

The subject of test [17] is guinea pig Histamine Receptor (H2), gene 100729734. The test is described as follows: NVS_GPCR_gH2: NovaScreen (NVS) G Protein-Coupled Receptor Assay for guinea pig Histamine Receptor (H2) (AID 2283342). A digest of the protocol: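 Guinea pig striatal membrane preparation with specific radioligand; bound counts measured by filtration and scintillation 1 h post-dosing, DMSO as baseline. Chemicals passing a 25 uM duplicate screen were titrated to a 50 uM maximum.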

Test [18] concerns the target Bile acid receptor (Homo sapiens) (UniProt Q96RI1). The test is described as follows: NVS_NR_hFXR_Agonist: NovaScreen (NVS) Nuclear Receptor Binding Assay for human Farnesoid X Receptor Agonism (FXR) (AID 2283347). A digest of the protocol:
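Agonist-mode FXR assay read by time-resolved FRET 1 h after compound addition, using isolated human receptor protein without cells. Duplicate 25 uM single-point primary screen, concentration series for confirmed actives; DMSO as baseline.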

In test [19] the target is rat Glutamate, MK-801 Agonist Site (GluNMDA_MK801), Grin1 (gene 24408) (UniProt P35439). Nature of the test: NVS_LGIC_rGluNMDA_MK801_Agonist: NovaScreen (NVS) Ligand-Gated Ion Channel Assay for rat Glutamate, MK-801 Agonist Site (GluNMDA_MK801) (AID 2283340). Summed up:
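Rat forebrain membrane preparation; MK-801-site radioligand binding read by filtration and scintillation after 1.5 h. Single-point 25 uM duplicate screen, followed by singleton concentration series to 50 uM max; DMSO baseline.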

What is called AC50 is the concentration at which the activity in the assay is half-maximal.

rat Glycine Receptor, Strychnine-sensitive (GlyRStrySens), Glra1 (gene 25674), sequence (P07727 whole entry, looked up): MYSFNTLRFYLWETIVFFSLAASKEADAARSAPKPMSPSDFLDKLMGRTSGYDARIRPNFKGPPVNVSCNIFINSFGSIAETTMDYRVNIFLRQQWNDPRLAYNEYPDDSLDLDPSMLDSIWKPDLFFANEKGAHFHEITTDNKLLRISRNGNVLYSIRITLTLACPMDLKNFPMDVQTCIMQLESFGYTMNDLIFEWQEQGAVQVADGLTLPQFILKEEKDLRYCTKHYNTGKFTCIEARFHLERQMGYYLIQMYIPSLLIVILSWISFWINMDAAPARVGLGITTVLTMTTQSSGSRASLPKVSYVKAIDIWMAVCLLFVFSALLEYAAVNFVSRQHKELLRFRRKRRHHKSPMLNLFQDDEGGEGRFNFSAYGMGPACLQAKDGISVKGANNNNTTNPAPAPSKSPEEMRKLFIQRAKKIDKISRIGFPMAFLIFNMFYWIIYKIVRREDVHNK
chimpanzee Androgen Receptor (AR), AR (gene 747460), sequence (O97775 whole entry, looked up): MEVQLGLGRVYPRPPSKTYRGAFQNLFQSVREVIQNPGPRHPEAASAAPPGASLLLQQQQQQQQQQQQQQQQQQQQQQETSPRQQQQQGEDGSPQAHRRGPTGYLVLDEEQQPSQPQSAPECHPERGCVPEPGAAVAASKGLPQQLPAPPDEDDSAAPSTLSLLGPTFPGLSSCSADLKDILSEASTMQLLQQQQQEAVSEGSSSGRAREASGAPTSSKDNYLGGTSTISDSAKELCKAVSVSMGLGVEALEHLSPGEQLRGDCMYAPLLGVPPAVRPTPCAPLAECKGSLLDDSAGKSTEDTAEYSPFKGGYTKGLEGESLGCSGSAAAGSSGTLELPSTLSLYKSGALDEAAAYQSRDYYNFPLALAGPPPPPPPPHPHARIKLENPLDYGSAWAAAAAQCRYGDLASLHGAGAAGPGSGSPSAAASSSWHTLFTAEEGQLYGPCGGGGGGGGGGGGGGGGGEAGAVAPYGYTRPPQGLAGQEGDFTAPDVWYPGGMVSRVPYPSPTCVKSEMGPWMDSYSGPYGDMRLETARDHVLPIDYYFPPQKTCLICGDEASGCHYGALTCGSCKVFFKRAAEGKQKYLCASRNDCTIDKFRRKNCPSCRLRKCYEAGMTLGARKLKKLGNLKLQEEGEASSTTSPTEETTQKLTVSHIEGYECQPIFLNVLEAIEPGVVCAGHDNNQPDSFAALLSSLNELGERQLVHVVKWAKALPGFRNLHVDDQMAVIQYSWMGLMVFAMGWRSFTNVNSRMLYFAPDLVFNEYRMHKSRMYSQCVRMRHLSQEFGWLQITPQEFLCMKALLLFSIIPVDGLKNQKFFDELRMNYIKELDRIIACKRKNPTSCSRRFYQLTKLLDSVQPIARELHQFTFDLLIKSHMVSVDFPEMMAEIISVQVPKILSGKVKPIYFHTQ
human Constitutive Androstane Receptor (CAR), NR1I3 (gene 9970), sequence (Q14994 whole entry, looked up): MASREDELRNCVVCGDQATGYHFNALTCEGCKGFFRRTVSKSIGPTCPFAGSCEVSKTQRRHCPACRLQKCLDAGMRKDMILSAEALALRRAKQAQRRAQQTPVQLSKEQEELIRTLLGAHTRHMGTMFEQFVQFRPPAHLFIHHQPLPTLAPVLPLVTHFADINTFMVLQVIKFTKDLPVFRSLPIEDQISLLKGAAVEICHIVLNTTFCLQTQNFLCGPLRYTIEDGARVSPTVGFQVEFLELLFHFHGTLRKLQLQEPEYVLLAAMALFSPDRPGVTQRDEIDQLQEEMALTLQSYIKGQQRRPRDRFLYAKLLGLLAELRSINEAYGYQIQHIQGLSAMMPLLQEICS
bovine Estrogen Receptor (ER), ESR1 (gene 407238), sequence (P49884 whole entry, looked up): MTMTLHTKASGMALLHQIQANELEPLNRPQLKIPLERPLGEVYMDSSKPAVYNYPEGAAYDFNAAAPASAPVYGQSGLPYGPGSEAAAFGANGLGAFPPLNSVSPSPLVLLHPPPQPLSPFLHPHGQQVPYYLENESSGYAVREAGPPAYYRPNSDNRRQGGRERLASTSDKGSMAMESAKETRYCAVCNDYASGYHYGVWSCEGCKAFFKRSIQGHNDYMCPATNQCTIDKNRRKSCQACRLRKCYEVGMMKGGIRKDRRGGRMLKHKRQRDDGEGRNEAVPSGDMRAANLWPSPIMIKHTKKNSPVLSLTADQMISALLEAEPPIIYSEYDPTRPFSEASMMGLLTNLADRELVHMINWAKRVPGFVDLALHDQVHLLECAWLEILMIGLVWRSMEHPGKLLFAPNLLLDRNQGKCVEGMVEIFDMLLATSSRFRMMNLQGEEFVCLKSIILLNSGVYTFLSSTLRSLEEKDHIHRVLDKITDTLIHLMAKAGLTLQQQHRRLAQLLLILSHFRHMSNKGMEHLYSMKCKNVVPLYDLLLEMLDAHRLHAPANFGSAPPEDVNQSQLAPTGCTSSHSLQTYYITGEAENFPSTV
human Peroxisome Proliferator-activated Receptor alpha (PPARa), PPARA (gene 5465), sequence (Q07869 whole entry, looked up): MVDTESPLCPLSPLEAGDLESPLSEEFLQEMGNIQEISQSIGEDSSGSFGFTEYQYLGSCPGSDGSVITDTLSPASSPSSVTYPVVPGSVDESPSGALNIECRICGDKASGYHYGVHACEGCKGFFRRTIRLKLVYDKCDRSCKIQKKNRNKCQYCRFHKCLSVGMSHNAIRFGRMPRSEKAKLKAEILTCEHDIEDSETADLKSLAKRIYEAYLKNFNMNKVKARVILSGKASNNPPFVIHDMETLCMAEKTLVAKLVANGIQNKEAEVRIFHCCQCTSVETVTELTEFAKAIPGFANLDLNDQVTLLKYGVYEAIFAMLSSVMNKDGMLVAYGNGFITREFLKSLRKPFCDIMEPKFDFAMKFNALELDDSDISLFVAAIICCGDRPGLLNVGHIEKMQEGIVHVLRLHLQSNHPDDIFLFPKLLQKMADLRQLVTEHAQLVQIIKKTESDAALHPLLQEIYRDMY
Estrogen receptor (Homo sapiens), sequence (P03372 whole entry, looked up): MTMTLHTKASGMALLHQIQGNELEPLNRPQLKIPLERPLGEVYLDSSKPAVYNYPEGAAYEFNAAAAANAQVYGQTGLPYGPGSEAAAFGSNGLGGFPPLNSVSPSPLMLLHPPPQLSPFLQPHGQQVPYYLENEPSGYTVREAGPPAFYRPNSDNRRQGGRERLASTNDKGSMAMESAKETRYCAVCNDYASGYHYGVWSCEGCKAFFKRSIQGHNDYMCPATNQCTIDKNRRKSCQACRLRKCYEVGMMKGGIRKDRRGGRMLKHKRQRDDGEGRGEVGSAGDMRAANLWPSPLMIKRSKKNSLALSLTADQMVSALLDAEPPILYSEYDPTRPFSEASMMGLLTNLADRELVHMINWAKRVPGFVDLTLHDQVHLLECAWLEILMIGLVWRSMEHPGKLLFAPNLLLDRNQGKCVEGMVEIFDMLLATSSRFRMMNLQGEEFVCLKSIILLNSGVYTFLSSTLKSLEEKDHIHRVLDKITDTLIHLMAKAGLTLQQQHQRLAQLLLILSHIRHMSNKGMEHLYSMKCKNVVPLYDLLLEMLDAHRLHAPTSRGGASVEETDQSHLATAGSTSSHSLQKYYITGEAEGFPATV
T1 sequence (P03372 whole entry, looked up, the tested form may be a part): as the sequence (P03372 whole entry, looked up) above
T1 sequence (Q92731 whole entry, looked up, the tested form may be a part): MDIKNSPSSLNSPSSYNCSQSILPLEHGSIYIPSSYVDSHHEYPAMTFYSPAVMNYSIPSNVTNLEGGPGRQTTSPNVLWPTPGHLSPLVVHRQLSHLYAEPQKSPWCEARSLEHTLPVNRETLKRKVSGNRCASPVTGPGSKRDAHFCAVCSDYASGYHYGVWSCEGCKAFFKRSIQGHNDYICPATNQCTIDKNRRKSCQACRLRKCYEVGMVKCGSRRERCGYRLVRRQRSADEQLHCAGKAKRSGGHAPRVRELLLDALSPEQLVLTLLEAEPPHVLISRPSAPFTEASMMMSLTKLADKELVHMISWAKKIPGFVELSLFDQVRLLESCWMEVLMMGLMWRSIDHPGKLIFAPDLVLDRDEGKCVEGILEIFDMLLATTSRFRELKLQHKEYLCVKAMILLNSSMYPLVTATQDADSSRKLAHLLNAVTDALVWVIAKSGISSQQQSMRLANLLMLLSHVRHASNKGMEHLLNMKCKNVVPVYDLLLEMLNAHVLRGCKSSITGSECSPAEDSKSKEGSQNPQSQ
Retinoic acid receptor alpha (Homo sapiens), sequence (P10276 whole entry, looked up): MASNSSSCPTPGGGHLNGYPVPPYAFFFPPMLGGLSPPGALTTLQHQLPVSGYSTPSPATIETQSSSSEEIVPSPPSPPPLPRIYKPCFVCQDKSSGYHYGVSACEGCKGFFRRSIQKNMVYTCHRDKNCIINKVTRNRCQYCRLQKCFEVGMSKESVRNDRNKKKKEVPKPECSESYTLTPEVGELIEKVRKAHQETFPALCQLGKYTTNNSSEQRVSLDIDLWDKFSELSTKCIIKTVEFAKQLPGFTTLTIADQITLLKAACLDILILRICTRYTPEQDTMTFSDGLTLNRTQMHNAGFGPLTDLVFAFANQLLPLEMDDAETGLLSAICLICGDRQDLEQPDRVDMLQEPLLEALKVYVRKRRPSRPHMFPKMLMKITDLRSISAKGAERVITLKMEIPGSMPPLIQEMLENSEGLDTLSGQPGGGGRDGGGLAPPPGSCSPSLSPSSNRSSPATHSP

For the compound `CCCCOC(=O)c1ccccc1C(=O)OCCCC`, the result in test [1], in test [2], in [3], in [4], in test [5] and in test [11] was inactive. Moreover, the AC50 in test [6] is 35.4 µM (active) and 46.5 µM (active) and 60 µM (active); in test [7], 46.7 µM (active) and 37.4 µM (active) and 35.4 µM (active); in [8] it was 33.1 µM (active) and 25.9 µM (active) and 23.5 µM (active); in [9], 38.4 µM (active) and 33.9 µM (active) and 39.3 µM (active); in test [10], 28.8 µM (active) and 38.1 µM (active) and 34.2 µM (active).
In the case of `CCCCNC(=O)n1c(NC(=O)OC)nc2ccccc21`, the outcome in [12], in test [6], in test [7], in [8], in [13] and in test [14] was inactive. The result in [9] and in [10] was inactive.
As for `COc1ccc(C(c2ccc(OC)cc2)C(Cl)(Cl)Cl)cc1`, the compound was classed as inactive in test [1], in [2], in test [3], in [5], in [15] and in [11]. In addition, in [16], the outcome was inactive. The AC50 in test [5] was 4.64 µM (active) and 5.49 µM (active) and 13.9 µM (active); in [6], 13.8 µM (active) and 21.6 µM (active) and 14.4 µM (active); in test [7], 13 µM (active) and 12.5 µM (active) and 10.8 µM (active); in [8] it was 4.23 µM (active) and 12.5 µM (active) and 9.58 µM (active); in test [9], 25.8 µM (active) and 33.2 µM (active) and 22.2 µM (active); in [10], 3.79 µM (active) and 3.62 µM (active) and 3.92 µM (active).
`COc1nc(C)nc(NC(=O)NS(=O)(=O)c2ccccc2CCC(F)(F)F)n1`: the call in test [2] was inactive.
For `C=CCC1=C(C)C(OC(=O)C2C(C=C(C)C)C2(C)C)CC1=O` (stereo unspecified), the outcome in test [17], in test [3], in [4], in test [18], in test [5] and in test [6] was inactive. In addition, the call in test [7] was inactive.
Regarding `CNC(=S)S`, the call in test [19], in test [2], in [6], in test [7], in test [8] and in test [9] was inactive. The result in test [10] was inactive.
As to `Cc1c(F)c(F)c(COC(=O)C2C(/C=C(\Cl)C(F)(F)F)C2(C)C)c(F)c1F` (stereo unspecified), the compound was called inactive in [12], in test [3], in [5], in test [6], in test [7] and in [8]. For the same compound, the outcome in test [9] and in test [10] was inactive.
Consider `CC1COC(Cn2cncn2)(c2ccc(Oc3ccc(Cl)cc3)cc2Cl)O1` (stereo unspecified), for which the compound was classed as inactive in [17], in [6], in test [7], in test [9] and in test [10].
In the case of `CNC(=O)ON=CC(C)(C)SC`, the outcome in test [1], in test [2], in [6] and in [7] was inactive.
In the case of `O=C(Nc1ccccc1)Nc1ccnc(Cl)c1`, the call in test [12], in test [6], in test [7] and in [13] was inactive.
Take `CCCCNC(=O)OCC#CI`: the outcome in test [17], in test [1], in [3], in test [5], in [6] and in test [7] was inactive. In test [10], the call was inactive. For the same compound, in test [16], the AC50 was 6.55 µM (active).
For `C=CC1(C)OC(=O)N(c2cc(Cl)cc(Cl)c2)C1=O` (stereo unspecified), the outcome in [1], in [3], in [4], in test [5], in [6] and in test [7] was inactive. Further, the outcome in test [8], in test [9] and in [10] was inactive. Besides, the AC50 in test [16] was 37.4 µM (active).
